From PubChem BioAssay
A selection: hits, their analogues and other compounds. The true share with any hit is near 3%.
PMP22 txn – modulates PMP22 transcription in S16 Schwann cells; hit rate 2% among 43,000; Potency, µM (titrated, usually from 57.5 µM), inactives show at the highest dose activity change, negative = inhibition, usual class: inhibitors; AID 1508649; S16 Pmp22-F2sN Schwann cells, FLuc/NLuc coincidence luminescence, 24 h; active = clear falling dose curves in both reporters; inconclusive = both reporters move, but less clearly or upward; inactive = either reporter flat; the % is the NLuc reporter signal
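Reporter cells (S16 Pmp22-F2sN, 500–1,000 per well) exposed to compounds for 24 h, 37C, 5% CO2; lysis with FLuc read after 10 min, then Stop&Glo and NLuc read after 10 min.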
p53null 32C tox – kills p53 null cells at the permissive temperature; Potency, µM (titrated, usually from 46.1 µM), inactives show top-dose activity change, negative = cytotoxicity, hits mostly cytotoxic; AID 903; H1299-neo p53 null cells, ATP luminescence, 24 h, 32C; hit rate 0.62% among 55,000;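 also: 0% = DMSO only and -100% = full killing by 100 µM tamoxifen; nearly all actives have a fitted effect of over 55% in size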
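ATP-content luminescence in p53-null H1299-neo cells after 24 h compound exposure (up to 46 uM) at 32C permissive temperature; 0% and 100% killing set by DMSO and 100 uM tamoxifen; Hill-equation AC50.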
p53null 39C kill – kills p53 null cells at the nonpermissive temperature; H1299 p53-null (neo) cells, 39C, ATPlite viability, 24 h; Potency, µM (top dose mostly 46.1 µM), for the others: at the highest dose activity, negative = cell killing, usual class: cytotoxic; hit rate 0.97% among 55,000;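 also: 0% = DMSO only and -100% = full killing by 100 µM tamoxifen; nearly all actives have a fitted effect of over 50% in size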
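Luminescent ATP signal reported cell survival after H1299 lines (neo, p53 null; or p53 A138V) received up to 46 uM compound and 24 hr incubation at 39C.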
pS6 MEF inh – inhibitors of mTORC1 signaling in Tsc2-/- p53-/- MEF cells | Tsc2-/- p53-/- MEF, phospho-rpS6 immunofluorescence/PI, 24 h | Potency, µM (highest dose often 38.3 µM), for inactives: at the top dose activity change, negative = inhibition, actives largely listed as inhibitors | hit rate 0.78% among 44,000 | AID 493208;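 also: plate controls were DMSO for no effect and rapamycin for full effect; nearly all actives have a fitted effect of over 50% in size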
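Immunofluorescence of rpS6 phosphorylation in Tsc2-/-, p53-/- MEFs after 24 h compound exposure, normalized to propidium iodide signal. Activity is expressed as % positive cells, thresholded with 7.5 nM rapamycin.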
SKOV3 invasion – blocks SKOV3ip1 adhesion and invasion in omental model; SKOV3ip1-GFP adhesion/invasion on 3D omental model, fluorescence; Potency, µM (top dose mostly 45.8 µM), inactives show at the top dose activity change, negative = inhibition, actives largely listed as inhibitors; hit rate 0.1% among 46,000; AID 1963576;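 also: plate controls were DMSO wells for no effect and tomatine positive control wells for full effect; nearly all actives have a fitted effect of over 65% in size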
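Primary human omental fibroblast/mesothelial 3D culture pre-formed 48 h. SKOV3ip1-GFP cells added with compounds (0.36-46 umol/L), incubated 2 h RT/16 h 37 C, fixed; GFP cells quantified at 488/509 nm.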
S16 viability – S16 Schwann cell cytotoxicity | S16 Pmp22-F2sN Schwann cells (luciferase reporters placed in the Pmp22 gene) viability, CellTiter-Glo, 24 h | Potency, µM (top dose mostly 57.5 µM), inactives show at the highest dose activity change, negative = cytotoxicity, actives largely listed as cytotoxic | hit rate 0.48% among 43,000 | AID 1508642; also: nearly all actives have a fitted effect of over 65% in size
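Seed 500-1,000 S16 Pmp22-F2sN cells per well in phenol-red-free DMEM with 10% heat-inactivated FBS; pin-add 23 nL compound; incubate 24 h at 37C; add CellTiter-Glo, wait 15 min protected from light; read luminescence.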
* marks the source's active call; other numbers are inactive results; i = inactive; ? = inconclusive; · = no result shown. Unless noted, calls follow the shape of the dose curve; as a rule, active = well fitted curve in the direction sought with a large enough effect; inconclusive = small, poorly fitted or top-dose-only effect, or another doubt; inactive = no such curve, though single readings can be large; an effect the other way counts as inactive or inconclusive. Unless noted, % is scaled to controls: 0 for no effect and ±100 for the full control effect; potency is read from the fitted curve at half-maximal effect.

SMILES | PMP22 txn | p53null 32C tox | p53null 39C kill | pS6 MEF inh | SKOV3 invasion | S16 viability
CCOc1ccc(NC(=O)c2cc3c(C)nn(-c4ccccc4)c3s2)cc1 | ? | ? | ? | 18µM* | -23% | -7%
Cc1ccccc1Cn1cccc(C(=O)Nc2nc3ccccc3s2)c1=O | -13% | 10µM* | 14% | 0% | i | 0%
CC(=O)c1cccc(NC(=O)c2cccn(Cc3cccc(C)c3)c2=O)c1 | ? | 7% | 2% | -1% | i | -5%
O=C(NCc1ccccc1)N1CCc2c(sc3c2CCCC3)C1c1ccccc1 (stereo unspecified) | 7.8µM* | 27% | ? | 1% | -26% | ?
CC1(N2CCC(n3c([C@@H]4CCCNC4)nc4ccccc43)CC2)CCCCCCC1 | · | · | · | · | 6% | ·
CC(=O)c1cccc(NC(=O)c2cc3c(s2)-c2c(C)cccc2OC3)c1 | ? | 10µM* | ? | -2% | -1% | ?
Cc1ccc(C(=O)Nc2ccccc2)cc1S(=O)(=O)N1CCCC1 | -29% | ? | 22% | -4% | 8% | 16%
Cc1ccc2oc(-c3ccc(Cl)cc3)c(O)c(=O)c2c1 | ? | -28% | ? | 9.3µM* | 2% | ?
Cc1ccc(NC(=O)CSc2nc(-c3ccco3)cc(C(F)(F)F)n2)c(C)c1 | ? | 23% | ? | 0.83µM* | ? | ?
C=CCON=C(C[C@H]1O[C@@H]2O[C@]3(C)CC[C@@H]4[C@H](C)CC[C@@H]([C@H]1C)[C@@]24OO3)[C@H]1O[C@@H]2O[C@]3(C)CC[C@H]4[C@H](C)CC[C@@H]([C@@H]1C)[C@@]24OO3 | · | · | · | · | -3% | ·
COCC1(CO)C(=O)C2CCN1CC2 (stereo unspecified) | · | · | · | · | -7% | ·
CCOc1ccc2nc(NC(=O)c3cccn(Cc4ccc(C)cc4)c3=O)sc2c1 | -23% | -4% | 26% | -5% | -1% | 11%
COc1ccc(-c2cc(=O)c3cc(OCC(=O)OC(C)C)ccc3o2)cc1 | -4% | 3.2µM* | 5µM* | -8% | 1% | -1%
O=C(Nc1ccc(Cl)c(C(F)(F)F)c1)c1ccc2c(c1)CCN2S(=O)(=O)c1ccccc1 | ? | 16% | -2% | 8.3µM* | i | 22µM*
COC(=O)C[C@]1(C(=O)OC)CN(C#N)N(c2ccc(Cl)cc2)C12c1ccccc1-c1ccccc12 | · | ? | -1% | · | · | ·
Cc1ccc(S(=O)(=O)c2nnn3c2nc(N2CCC(C(N)=O)CC2)c2cc(Cl)ccc23)cc1C | 16µM* | 11% | ? | 1% | -21% | ?
CCn1nc(-c2ccccc2)nc2c(=O)n(C)c(=O)nc1-2 | · | 3.5µM* | 18% | · | · | ·
O=C(Nc1ccncc1)C(=O)c1cn(Cc2ccc(Cl)cc2)c2ccccc12 | · | · | · | · | -2% | ·
C=C[C@@H]1CN2CCC1C[C@@H]2[C@@H](O)c1ccnc2ccccc12 (stereo partly specified) | · | · | · | · | -15% | ·
CCOC(=O)Nc1ccc(NCc2ccc(F)cc2)cc1N | · | · | · | · | -7% | ·
Cc1nc2c(=O)n(C)c(=O)nc-2n(C)n1 | · | 1.3µM* | 3.2µM* | · | · | ·
COc1ccc2c(c[n+](C)c3c4cc5c(cc4ccc23)OCO5)c1OC | · | · | · | · | 23µM* | ·
